Compounds with a hit are over-represented: about 2.8% of the library has one in this group of screens.
TRPM1 prom inh: inhibitors of MITF-dependent TRPM1 promoter reporter, primary screen, cell-based, SK-MEL-5, single point, luciferase | inhibition, % at 12.5 µM | SK-MEL-5 TRPM1 promoter luciferase, 24 h | hit rate 0.83% among 330,000 | AID 488899, 2010;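 active means mean inhibition across replicates of 60% or more, whatever share of single replicates reaches that level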
KKLEB tox: cytotoxicity in KKLEB CF airway cells, primary screen, cytotoxicity control for CF NF-kB inhibitor project, cell-based, uHTS, fluorescence assay plates | KKLEB CF airway cells viability, ATPlite luminescence, overnight; hits give low values; cells stimulated with P. aeruginosa culture filtrate | AID 602141, 2011 | hit rate 0.36% among 360,000 | activity change (cytotoxicity), % at 5 µM;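 active means corrected activity change at or below -50% at 5 µM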
Shn3 inh set2: reduction of Shn3 3'UTR firefly luciferase signal, primary screen, Schnurri-3 inhibitor project, cell-based, Clone20 osteoblasts, set 2; Clone20 osteoblast Shn3 3'UTR firefly luciferase, 24 h; inhibition, % at 12.5 µM; hit rate 0.52% among 360,000; AID 588674, 2011;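 active means mean inhibition of at least 75% with every replicate also reaching 75%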
Peg3 prom inh: Peg3 promoter-driven luciferase inhibitors, primary screen, cell-based, HeLa, luciferase luminescence; HeLa PEG-Prom luciferase reporter, overnight; hit rate 1.7% among 360,000; inhibition, % at 20 µM; AID 588405, 2011;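 active means inhibition of at least 50% at 20 µM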
HIF-2a block: HIF-2a reporter inhibitors, primary screen, luminescence, 786-0 RCC cells. inhibition, % at 18.8 µM. hit rate 0.72% among 360,000. 786-0 RCC cells HIF-2a reporter, luciferase luminescence, overnight;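 active means inhibition of the luminescence signal of 40% or more relative to plate controls, in a single-dose primary screen at 18.75 µM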
CF NFkB block: inhibitors of PAF-induced NF-kB signaling, primary screen, cell-based, GFP fluorescence, uHTS; KKLEB NF-kB-GFP reporter, GFP fluorescence overnight; inhibition, % at 5 µM; hit rate 0.86% among 360,000; AID 588850, 2011;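 active means at least 50% inhibition at 5 µM, scaled per plate between neutral and stimulator controls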;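 further: PAF is a Pseudomonas aeruginosa culture filtrate used as stimulus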
Large screens that a line does not name were inactive.

C=CCOc1cccc(/C=C2\C(=O)N(Cc3ccc(C)cc3)C(C)=C2C(=O)OC)c1	HIF-2a block 63
O=[N+]([O-])c1cnc(Sc2ccncn2)c([N+](=O)[O-])c1	Peg3 prom inh 113 (no result: TRPM1 prom inh)
CC(C)NC(=O)C1(C)CCCN1C(=O)c1cc(C#N)cs1 (stereo not drawn)	none (no result: TRPM1 prom inh)
CC1CCC(NC(=O)CSc2nnc(-c3cccnc3)o2)CC1 (stereo not drawn)	none
CC(C)=CCC/C(C)=C/CNC(=O)C[C@H]1C[C@H](C(=O)N2CCOCC2)[C@@]2(C)c3[nH]c4cc(CCC(=O)N(C)C)ccc4c3CCN2C1=O	Shn3 inh set2 89
COc1cccc(CN2CCC2(C)C(=O)Nc2cccc(Oc3ccccc3)c2)c1F (stereo not drawn)	Peg3 prom inh 52.0 (no result: TRPM1 prom inh)
CCCOc1ccc(CC(=O)N/N=C\c2ccc(F)cc2)cc1	none
Oc1c(CN2CCCCC2)cc(COCc2ccccc2)c2cccnc12	TRPM1 prom inh 88, Shn3 inh set2 92, Peg3 prom inh 76
O=C1NC(=S)S/C1=C\C=C\c1ccc([N+](=O)[O-])o1	TRPM1 prom inh 90.3, Peg3 prom inh 104.3, HIF-2a block 82.3, CF NFkB block 93.2
NC(=S)N=Nc1c(O)n(Cc2ccc(F)cc2)c2ccccc12	none
COc1ccccc1OCC(=O)N/N=C/C=C/c1ccc([N+](=O)[O-])o1	TRPM1 prom inh 76
Cc1c(CC(=O)N2CCC(O)CC2)c(=O)oc2cc3c(cc12)CCC1(CCCCC1)O3	none (no result: TRPM1 prom inh)
COC(=O)c1ccc(CSc2nnc(C)n2N)o1	none
O=C(Oc1ccc(Cl)c2cccnc12)C12CC3CC(CC(C3)C1)C2	none
CCOC(=O)c1c(-c2ccccc2)oc2ccc(OCC(O)CN(C)C)cc12 (stereo not drawn)	Peg3 prom inh 105
Cc1ccc(-n2ncc(C(=O)Nc3cc(Cl)cc(Cl)c3)c2C2CCNCC2)cc1C	TRPM1 prom inh 85.5, Peg3 prom inh 59.5
O=C(CCCN1C(=O)/C(=C/c2cccs2)SC1=S)NNC(=O)c1ccc(F)cc1	HIF-2a block 46
COC(=O)C1CN(Cc2ccccc2)C(=O)C1=O (stereo not drawn)	none
C[C@@H]1CC=C[C@H]2[C@H]1C(=O)N(Cc1ccccc1)[C@H]2c1ccoc1	none
O=C(NCCOc1ccccc1)c1cc2ccccc2o1	none
CN(C)P(=O)(Nc1cccc2ccccc12)Nc1cccc2ccccc12	Shn3 inh set2 88 (no result: TRPM1 prom inh)
Cc1c(C(=O)N(Cc2ccccc2)C(C)C)oc2ccc(S(=O)(=O)N3CCOCC3)cc12	Peg3 prom inh 51
Cc1cc2ccccc2n2c(SCC(=O)Nc3ccc(S(=O)(=O)N4CCCCC4)cc3)nnc12	none
Cc1nn(C)c(C(=O)NCc2ccc(Cl)cc2)c1Cl	Shn3 inh set2 86
COc1cccc(CN(C)C(=O)c2ccc(OCC(=O)Nc3cccc(C(F)(F)F)c3)c(OC)c2)c1	Shn3 inh set2 86.4
CCCCCCCC(=O)OCC(=O)[C@@]1(O)CC[C@H]2[C@@H]3CCC4=CC(=O)CC[C@]4(C)[C@H]3[C@@H](O)C[C@@]21C	CF NFkB block 61
COc1cc(Br)c(/C=C/c2ccc3cccc(O)c3n2)cc1OC	none
CN(Cc1ccccc1)C(=O)c1[nH]cnc1C(=O)Nc1cccc(Cl)c1	none
CCOC(=O)C1(Cc2cccc(OC)c2)CCN(Cc2cnc(C)s2)CC1	none
Cc1c(CN(C)C)c2c(n1C)C(=O)c1ccc(Br)cc1-2	none

Screening data deposited in PubChem BioAssay by several laboratories.
